# Data taken from PubChem BioAssay (EPA / NIEHS).
# Calls of active or inactive are those of the source. How the source made its calls: active means hit-call score of the fitted dose curve at least 0.9, where 1 is the maximum; inactive means score below 0.9.
# Read-out: matrix metalloproteinase-3 (MMP3), MMP3 (gene 4314)
# Assay: LTEA_HepaRG_MMP3: Life Technologies and Expression Analysis (LTEA) Assay for matrix metalloproteinase-3 (MMP3) using HepaRG (AID 2283519)
# Settings: mRNA level, 48 h; actives raise or lower the signal
# Experimental: LTEA_HepaRG is a cell based, multiplexed-readout assay that uses HepaRG, a human liver cell line, with measurements taken at 48 hours after chemical dosing on a 96-well plate.LTEA_HepaRG_MMP3 is one of 102 assay component(s) measured in the LTEA HepaRG cell culture assay. It is a marker of Fibrosis.Data from the assay component LTEA_HepaRG_MMP3 was analyzed into 1 endpoint. This assay endpoint, LTEA_HepaRG_MMP3, was analyzed with bidirectional fitting relative to DMSO as the negative control and baseline of activity. Using a type of inducible reporter, measures of mRNA induction for gain or loss-of-signal activity can be used to understand regulation of transcription factor activity. To generalize the intended target to other relatable targets, this assay endpoint is annotated to the protease intended target family, where the subfamily is matrix metalloproteinase.
# A total of 1060 chemcials from the ToxCast library were tested in eight-point concentration-response experiments. Cell culture and cytotoxicity assays were conducted at Thermo Fisher Scientific's Custom Services facility (Madison, WI). A single lot of human HepaRG cells (Thermo Fisher Scientific, Frederick, MD) was used for the cell culture experiments. 96-well format collagen type I coated plates of human HepaRG cells were prepared using established methods. Briefly, cryopreserved HepaRG cells were thawed, plated at a density of approximately 100,000 cells/well in HepaRG Thaw, Plate, and General Purpose media (HPRG770, Thermo Fisher Scientific), and incubated for 48 hours. 0.5% DMSO was selected as vehicle control to balance the requisite need of DMSO in HepaRG cultures to maintain differentiation (for example, baseline metabolism, proportions of hepatocytes vs. cholangiocytes), while enabling further hepatic receptor pathway activation (for example, PXR and CAR) in response to chemical exposure. 48 hours after plating, the culture medium was replaced with HepaRG Serum-Free Incudtion Media. Cells were exposed to each test chemical in duplicate and maintained in CO2 incubators for another 48 hours. Chemical plates were thawed to room temperature and 200x concentrations of treatment groups were prepared. 8-point conentration-reponse curves were made with the highest exposure at 100 uM, followed by half-log dilutions, all in 0.5% DMSO. Each test plate contained variouse controls, induction positive controls (1mM phenobarbital), cytotoxicity positive controls ([…] aflatoxin B1), vehicle controls (0.5% DMSO), and total lysis controls (0.5% DMSO). Cell morphology images were taken using an Essen IncuCyte FLR automated microscope, with six 96-well plates imaged in about 24 minutes. Images were captured and exported and JPEG files. Spent culture media was transfered to black-well plates for the LDH assay, and remaining media was sorted at -80 C for later use. Cells were treated with RLT buffer and frozen until shipped for gene expression analysis. Total RNA was isolated from the cell suspension in 75 uL of Buffer RLT (Qiagen, Germantown, MD 20874) by Quintiles/Expression Analysis (Durham, NC) using a custom isolation procedure. Total RNA from each plate well was transferred to a preamplification plate. Fluidigm's 96.96 Dynamic ArrayTM (Fluidigm, Amsterdam, the Netherlands) technology was used for gene expression analyses by quantitative reverse transcription polymerase chain reaction (qRT-PCR, performed by Quintiles/Expression Analysis, Durham, NC)89. Standard TaqManTM Assays (Applied Biosystems/ThermoFisher Scientific, Foster City, CA) were used to assess the expression of 93 genes selected based on their selectivity and sensitivity to important hepatic receptors known to be modulated by environmental chemicals; importance in human hepatocyte functionality; and hepatotoxicity. […]
Structure (SMILES),outcome,AC50
CN(C)c1ccc(N=NS(=O)(=O)O)cc1,inactive,–
Cc1c(-c2cccnc2)c2ccccc2n1CCCCC(=O)O,inactive,–
COc1cccc(-c2ccc(/C=C\CN3CCCCCC3)cc2Cl)c1,–,69.3 µM (active)
O=C(O)CCN(C1(C(=O)NO)CCCC1)S(=O)(=O)c1ccc(Oc2ccc(F)cc2)cc1,inactive,–
NC(=O)NO,inactive,–
O=C1OC(=O)C2C3C=CC(C3)C12 (stereo not given),inactive,–
CCOCCOCCOCCO,inactive,–
COCCOCCOCCOC,inactive,–
O=C1CCC(N2C(=O)c3ccccc3C2=O)C(=O)N1 (stereo not given),inactive,–
CC1=CC(=O)CC(C)(C)C1,inactive,–
CCC(C)(C)C(=O)O[C@H]1C[C@@H](C)C=C2C=C[C@H](C)[C@H](CC[C@@H]3C[C@@H](O)CC(=O)O3)[C@H]21,inactive,–
Fc1ccccc1[C@@H](F)COC1CCC(Nc2ncnc3[nH]ncc23)CC1 (stereo not given in full),–,50 µM (active)
CCCC(=O)OCC,inactive,–
CCCCC(CC)COC(=O)CCCCCCCCC(=O)OCC(CC)CCCC (stereo not given),inactive,–
CCOC(=O)COc1ccc2c(c1)CC(NCC(O)c1cccc(Cl)c1)CC2 (stereo not given),inactive,–
Nc1nc2ncc(CNc3ccc(C(=O)N[C@@H](CCC(=O)O)C(=O)O)cc3)nc2c(=O)[nH]1,inactive,–
O=C(NS(=O)(=O)/C=C/c1ccccc1)c1ccc(F)cc1Cl,inactive,–
COc1ccc(-n2nc(C(F)F)cc2-c2ccc(S(C)=O)cc2)cc1 (stereo not given),inactive,–
CCCCCCCCCCCCCCCO,inactive,–
CC(C)CCCCCCCOC(=O)CCCCC(=O)OCCCCCCCC(C)C,inactive,–

Structure (SMILES),outcome,AC50
CC/C(=C\C(=N/O)C(N)=O)C(C)[N+](=O)[O-] (stereo not given),inactive,–
CCc1cc(SCc2sc(-c3ccc(C(F)(F)F)cc3)nc2CN2CCN(c3ccc(OC)cc3)CC2)ccc1OCC(=O)O,inactive,–
Cc1[nH]cnc1C[C@H]1CCc2c(C)c3ccccc3n2C1=O,–,77.3 µM (active)
CCCN(C1CCN(C(=O)C2CCNCC2)CC1)[C@@H]1CCc2ccc(OC)cc2C1,inactive,–
CNCc1ccc(NC(=O)c2c[nH]c3c2C(=O)CCC3)cc1,inactive,–
CCN(C(=O)c1cc(C)cc(OC[C@H](C)Nc2ccncc2)c1)C(C)C,inactive,–
O=C1CCCCCN1,inactive,–
CC(C)CC(C)(O)C#CC(C)(O)CC(C)C (stereo not given),inactive,–
CCOc1cccc(-n2cc(C(=O)N3CCN(c4cc(C(=O)O)c5ccccc5c4)CC3)nc2-c2ccc(C)cc2)c1,inactive,–
Clc1nc(Cl)c(Cl)c(Cl)c1Cl,inactive,–
CCOCCO,inactive,–
CCCCCCCCO,inactive,–
Cc1ccc(S(=O)(=O)O)cc1C,inactive,–
C[C@](N)(Cc1ccc(O)c(O)c1)C(=O)O,inactive,–
CN(C)c1ccc(Cc2ccc(N(C)C)cc2)cc1,–,50 µM (active)
Nc1cccc(N)c1,inactive,–
O=C(O)CC(O)C(=O)O (stereo not given),inactive,–
CC(C)CCO,inactive,–
C=CC(=C)CCC=C(C)C,inactive,–
Cn1c(=O)cc(Oc2ccc(F)cc2F)c2cnc(NCC(C)(C)O)nc21,–,22.1 µM (active)
